# Bioassay records deposited in PubChem by National Center for Advancing Translational Sciences (NCATS).
# An excerpt weighted towards active compounds, which were near 19% of everything screened.
# Lassa entry inh: qHTS for Inhibitors of binding or entry into cells for Lassa Virus | Lassa virus pseudotype entry inhibition, cell reporter | Potency, µM (doses to about 37.9 µM), without a hit: at the highest dose activity change, negative = inhibition, most hits filed as inhibitors | 300,000 tested, 1.2% active; calls by dose curve; tested in HEK293 cells; also: potency is read from the fitted curve at half-maximal effect; % is scaled to controls: 0 for no effect and ±100 for the full control effect; nearly all actives have a fitted effect of over 50% in size
# MARV entry inh: qHTS for inhibitors of binding or entry into cells for Marburg Virus. AID 540276, 2011. Marburg virus pseudotyped entry inhibition, cell reporter. Potency, µM (doses to about 37.8 µM), for inactives: at the top dose activity change, negative = inhibition, hits mostly inhibitors. 300,000 tested, 1.8% active; calls by dose curve; tested in HEK293 cells; also: potency is read from the fitted curve at half-maximal effect; % is scaled to controls: 0 for no effect and ±100 for the full control effect
# Pf growth 96h: Primary qHTS for delayed death inhibitors of the malarial parasite plastid, 96 hour incubation; P. falciparum luciferase reporter growth, 96 h; Potency, µM (doses to about 28.7 µM), inactives show at the top dose activity change, negative = inhibition, actives largely listed as inhibitors; 320,000 tested, 6.9% active; also: potency is read from the fitted curve at half-maximal effect; % is scaled to controls: 0 for no effect and ±100 for the full control effect
#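 Delayed-death screen, second-generation endpoint: infected erythrocytes, 2% hematocrit, 0.05% parasitemia final; 96 hours at 37 C, 5% CO2; luciferase detection reagent; luminescence decrease equals reduced growth.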
# CHX counter: Cycloheximide Counterscreen for Small Molecule Inhibitors of Shiga Toxin. cell reporter, cycloheximide protein synthesis inhibition counterscreen. max response, %. 300,000 tested, 12% active. AID 2314, 2010; in the data active = max response mostly above about 13%, no sharp cut-off; inactive = mostly below about 14%; also: read at 38.3 µM for the half of the compounds with a filed dose; 0% is about no effect
# Shiga inhibitor: A qHTS for Small Molecule Inhibitors of Shiga Toxin; Vero cells, Shiga toxin protein synthesis inhibition reporter; 290,000 tested, 9.2% active; inhibition, % at 38.7 µM; in the data active = inhibition mostly above about 28%, no sharp cut-off; inactive = mostly below about 43%; also: 0% is about no effect
# Pf growth 48h: Primary qHTS for delayed death inhibitors of the malarial parasite plastid, 48 hour incubation; P. falciparum luciferase growth in erythrocytes, 48 h; Potency, µM (titrated, usually from 28.7 µM), inactives show top-dose activity change, negative = inhibition, hits mostly inhibitors; 310,000 tested, 5.9% active; AID 504832, 2011; also: potency is read from the fitted curve at half-maximal effect; % is scaled to controls: 0 for no effect and ±100 for the full control effect
#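 Luminescence readout; reporter = integrated firefly luciferase in P. falciparum. RBC culture at 2% hematocrit, 0.1% parasitemia final, 37 C/5% CO2; decreased signal taken as growth inhibition.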
# Starred values were filed as active, the others as inactive; ? = inconclusive; . = not tested or not shown; [ ] = remark or other dose. Unless noted, calls follow the shape of the dose curve; as a rule, active = well fitted inhibition curve with a large enough effect; inconclusive = small, poorly fitted or top-dose-only effect, or another doubt; inactive = no such curve, though single readings can be large or run the other way.
SMILES,Lassa entry inh,MARV entry inh,Pf growth 96h,CHX counter,Shiga inhibitor,Pf growth 48h
COCCNc1nc2sc3c(c2c(=O)n1Cc1ccco1)CCCCC3,?,?,4%,28*,30*,54%
COc1ccc(C2/C(=C(/O)c3ccccc3)C(=O)C(=O)N2C)cc1OC (stereo not drawn),.,.,?,14*,27*,17%
CCCOc1ccc(NC(=O)c2cc3cc(C)ccc3[nH]2)cc1,.,.,12µM*,0,-6,-10%
O=C(CN(c1ccccc1F)S(=O)(=O)c1ccccc1)Nc1ccc2c(c1)OCCO2,7%,?,4.1µM*,48*,120*,14%
O=C(CSC1=NC2(CCCCC2)N=C1c1ccccc1)Nc1ccc2c(c1)OCCO2,4%,-2%,?,7,19,10µM*
O=S(=O)(c1ccc(F)cc1)N1CCN(CC(O)COc2ccccc2F)CC1 (stereo not drawn),1%,-1%,-4%,4,-5,5%
CCN(CC)C(=O)CSc1nnc(CCCCCNC(=O)OC(C)(C)C)o1,-2%,-4%,10µM*,-3,-14,?
CC(CC(=O)Nc1ccc2c(c1)OCCO2)c1ccccc1 (stereo not drawn),?,?,1%,42*,55*,73%
O=C(Nc1cc(=O)c2ccccc2o1)N1CCCCC1,?,-28%,5.2µM*,11,11,4.7µM*
Cc1cc(Cl)cc(C)c1OCCNCc1ccccc1,-5%,?,?,-3,.,3%
Cc1ccc(/C=C2/NC(=O)N(Cc3ccccc3)C2=O)o1,-3%,24%,-18%,-1,9,-19%
CN(Cc1ccccc1)C(=O)c1ccccc1NC(=O)C1=CSCCO1,.,.,0%,1,-5,-1%
COC(=O)c1ccc(NC(=O)n2ncc3c(C)cccc32)cc1,10%[46.1 µM],-10%[46.1 µM],.,.,.,.
C=C(C)COc1ccc(-c2[nH]ncc2Oc2cccc(OC)c2)c(O)c1,1.6µM*,-30%,8.3µM*,5,-21,9.3µM*
Nn1cnc2scc(-c3ccc(Cl)cc3)c2c1=O,.,.,5.2µM*,-3,-6,4%
O=C1CSC(c2cccs2)N1c1ccccc1 (stereo not drawn),8%,25%,7.4µM*,-1,-6,6%
CN(Cc1ccc(F)cc1)C(=O)c1ccc2c(c1)NC(=O)CS2,.,.,?,9,-8,-8%
Cc1ccc(C(=O)CSc2nnnn2-c2ccccc2)o1,.,.,15%,25,49*,123%
CCOc1ccc(Nc2nnc(SCc3nc4ccccc4c(=O)[nH]3)s2)cc1,.,.,?,-1,-4,21%
O=C1NC(=O)C(=Cc2cccc(OCCOc3ccccc3)c2)C(=O)N1,.,.,2%,44*,65*,200%
COc1ccc(NC(=O)C2CCCCN2N)cc1OC (stereo not drawn),28%,16%,-15%,10,10,5%
Cc1ccc(F)c(NC(=S)Nc2cccc3ccccc23)c1,.,.,50%,36*,58*,?
O=C1N=C(N2CCN(Cc3ccccc3)CC2)S/C1=C/c1cccs1,-12%,2%[14.2 µM],?,14,35,?
CN1CCc2c(sc(N)c2C(N)=O)C1,-2%,6%,29%,-1,10,-10%
CC1(C)CC(=O)C2=C(C1)Oc1ncn(Cc3ccco3)c(=N)c1C2c1ccccc1 (stereo not drawn),-25%,-5%,6.6µM*,-2,-18,?
SMILES,Lassa entry inh,MARV entry inh,Pf growth 96h,CHX counter,Shiga inhibitor,Pf growth 48h
O=C(c1cccc(S(=O)(=O)N2CCOCC2)c1)N1CCCc2ccccc21,-9%,-3%,1%,-3,-4,-29%
O=C(Nc1ccccn1)c1sc2cc([N+](=O)[O-])ccc2c1Cl,.,.,320%,21*,59*,72%
Cc1sc2nc(CN3CCCC3)nc(N3CCN(S(=O)(=O)c4cccc(F)c4)CC3)c2c1C,.,.,9.3µM*,.,.,8.3µM*
CCOC(=O)c1c(NC(=O)CSc2n[nH]c(-c3ccco3)n2)sc(C)c1C,?,-33%,.,-3,-12,0%
CC1(C)C(c2ccccc2)=NC(c2ccc(F)cc2)N1O (stereo not drawn),-12%,7%,-10%,-4,-5,38%
CCn1cnc2cc(NC(=O)COc3ccc(C)cc3)ccc21,-14%,-2%[46.1 µM],.,.,.,.
CCC[C@]12CCN3C(=O)N[C@@H](c4ccccc4)[C@](C(=O)OCC)(C1)[C@H]32,.,9%[14.2 µM],.,.,.,.
CC1CCCCC1NC(=O)CCc1nc2sc3c(c2c(=O)[nH]1)CCCC3 (stereo not drawn),2%,-5%,-18%,.,.,-1%
CC(=O)c1sc(N/N=C/c2cccc([N+](=O)[O-])c2)nc1C,17%[46.1 µM],?,126%,2,33,52%
CC(C)NC(=O)c1ccc(-c2cccc(C(F)(F)F)c2)o1,-14%,?,?,-1,17,-4%
CCOc1ccccc1C=NNc1ccc([N+](=O)[O-])cn1,3%,2%,.,.,.,.
CCOC(=O)C1(CCc2ccccc2)CCN(C(=O)CCn2cnnn2)CC1,31%,3%[46.1 µM],0%,12*,21,15%
Cc1ccc(Nc2nc(COC(=O)COc3ccc(C=O)cc3)cs2)cc1,-4%,-15%,103%,25*,69*,107%
O=C1/C(=C/c2ccccc2F)SC(=S)N1CCC(=O)N1CCCCC1CCO (stereo not drawn),?,?,?,31*,12,?
O=C(Cn1nc2ccccc2n1)N/N=C/c1cc(Cl)cc([N+](=O)[O-])c1O,-2%[46.1 µM],?,39%,1,-11,?
CCCCOc1ccc(-c2nnn(C(C)(C)C(=O)OC)n2)cc1,?,-4%,.,32*,57*,16%
Cc1nnc(Sc2cc(C(=O)NCCCN(C)Cc3ccccc3)c3ccccc3n2)s1,-1%,?,2.1µM*,-2,-2,?
O=C(C[n+]1cccc(CNC(=O)c2ccc(OC(F)F)cc2)c1)Nc1cccc(C(F)(F)F)c1,9%,1%,?,-2,8,5.2µM*
COc1ccc(-n2nc(C(=O)NCC(=O)NC3CCCCC3)c3ccccc3c2=O)c(OC)c1,13µM*,?,24%,-8,4,-11%
Cc1nc(-n2[nH]c3c(c2=O)CCCC3)[nH]c(=O)c1Cc1ccccc1,?,?,?,2,7,?
O=C(c1ccc(C(F)(F)F)cc1)N1CCC(=O)N(C(COCc2ccc(Cl)cc2)Cc2ccccc2)CC1 (stereo not drawn),?,?,?,2,-10,?
Cc1ccc(C2CC(=O)C=C(Nc3ccc(Cl)cc3)C2)cc1 (stereo not drawn),5%,6%,32%,-2,-15,15µM*
O=C(Nc1cccc(S(=O)(=O)NCc2ccco2)c1)c1cc(-c2ccc(F)cc2)nc2ccccc12,?,?,12µM*,39*,70*,-23%
Cc1cc(C)cc(NC(=O)CN2C(=O)NC(C)(c3ccccc3)C2=O)c1 (stereo not drawn),-1%,-17%[46.1 µM],5%,-3,-3,-2%
